SMILES strings stand for the structures. In all, about 310,000 compounds went through this assay and about 14,000 (4.5%) showed an effect of 50% or more. The effect is printed as a negative number. This excerpt belongs to a sample that is enriched for strong results.
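Also: peak tail current of the secondary pulse compared with the same well before compound.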

Chain of human ether-à-go-go-related gene (hERG) potassium channel (Q12809 whole entry, looked up): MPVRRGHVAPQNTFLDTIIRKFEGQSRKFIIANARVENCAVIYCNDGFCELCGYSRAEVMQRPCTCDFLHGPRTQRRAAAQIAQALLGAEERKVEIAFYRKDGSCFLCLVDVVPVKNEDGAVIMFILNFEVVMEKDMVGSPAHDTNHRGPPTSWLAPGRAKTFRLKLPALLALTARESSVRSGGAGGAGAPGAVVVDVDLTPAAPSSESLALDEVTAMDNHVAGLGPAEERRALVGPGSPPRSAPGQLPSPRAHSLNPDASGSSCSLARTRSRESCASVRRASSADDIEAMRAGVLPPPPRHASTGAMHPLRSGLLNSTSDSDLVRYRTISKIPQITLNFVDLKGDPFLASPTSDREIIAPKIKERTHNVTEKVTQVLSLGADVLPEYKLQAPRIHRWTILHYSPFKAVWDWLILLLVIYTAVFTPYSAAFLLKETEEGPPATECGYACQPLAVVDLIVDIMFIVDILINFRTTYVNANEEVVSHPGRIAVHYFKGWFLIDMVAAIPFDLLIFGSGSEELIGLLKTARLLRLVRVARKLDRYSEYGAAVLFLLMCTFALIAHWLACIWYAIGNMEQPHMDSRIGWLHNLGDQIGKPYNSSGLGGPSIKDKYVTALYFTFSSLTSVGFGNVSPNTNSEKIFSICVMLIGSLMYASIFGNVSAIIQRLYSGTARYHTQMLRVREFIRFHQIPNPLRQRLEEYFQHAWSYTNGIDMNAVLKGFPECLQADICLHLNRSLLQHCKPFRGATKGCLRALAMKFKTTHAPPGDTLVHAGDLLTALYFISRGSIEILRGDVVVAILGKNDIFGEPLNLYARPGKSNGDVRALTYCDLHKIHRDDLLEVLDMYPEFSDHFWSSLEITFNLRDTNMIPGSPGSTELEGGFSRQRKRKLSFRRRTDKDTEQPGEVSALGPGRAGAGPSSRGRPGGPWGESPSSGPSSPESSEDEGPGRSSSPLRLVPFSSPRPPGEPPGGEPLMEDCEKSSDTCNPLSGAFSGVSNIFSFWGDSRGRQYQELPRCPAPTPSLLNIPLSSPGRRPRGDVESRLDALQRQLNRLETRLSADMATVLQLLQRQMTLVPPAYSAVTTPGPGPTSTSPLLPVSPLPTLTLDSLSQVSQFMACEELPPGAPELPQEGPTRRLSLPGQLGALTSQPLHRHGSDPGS

The assay concerns the target human ether-à-go-go-related gene (hERG) potassium channel (human, UniProt Q12809). Description: primary screen, population patch clamp on CHO cells stably expressing hERG; higher = less effect of the substance.
As to `CC(C)C(c1nnnn1Cc1cccs1)N1CCN(c2ccccc2)CC1` (stereo not shown), the “hERG current change (%, negative = inhibition) at 10uM” value was 20%.
To `CC(C)c1ccc(S(=O)(=O)N2CCN(CC(=O)Nc3ccc4c(c3)OCO4)CC2)cc1` belongs -13.9%; to `O=C(O)CC1(CC(=O)Nc2cc(C(F)(F)F)cc(C(F)(F)F)c2)CCCCC1`, 18.6%; to `Cc1ccccc1OCc1nc2ccccc2c(=O)n1/N=C/c1cn[nH]c1-c1ccc(Br)cc1`, 15.8%.
To `c1cncc(CNc2ncnc3sccc23)c1` belongs 17.8%; to `COCCCn1c(-c2ccco2)nc2ccccc2c1=O`, -16%.
To `Cc1ccc(-n2c(O)c(C=NCCN3CCNCC3)c(=O)[nH]c2=S)cc1` belongs 22%.
As to `CC(C)(C)C(=O)Nc1nnc(SCC(=O)NCc2cccs2)s1`, the “hERG current change (%, negative = inhibition) at 10uM” value was 16.3%.
To `CC(=O)NCCC(=O)N1CCCC(CNC(=O)c2ccc(-c3ccccc3)cc2)C1` (stereo not shown) belongs -0.511%.
To `CCCCN(C)C(=O)C1CCN(Cc2ccccn2)CC1.O=C(O)C(=O)O` belongs -4.27%.
To `COC(=O)CCCC(=O)NC1CC(C)(C)Cc2c1cnn2-c1ccc(C)cc1` (stereo not shown) belongs -24.7%.
Turning to `CCOC(=O)c1c(C)n(C)c2ccc(O)c(CN3CCCCC3)c12`, the “hERG current change (%, negative = inhibition) at 10uM” value is on record as -55.5%.
To `O=C(CSc1nnc(COc2ccc(Cl)cc2)o1)N1CCN(c2ccccc2)CC1` belongs -1.37%; to `CCCCCN(C(=O)CCC(=O)OCC(=O)c1cccc(OC)c1)c1c(N)n(CCCC)c(=O)[nH]c1=O`, -64.6%; to `Fc1ccc(CSc2ccc3nnc(-c4cccnc4)n3n2)cc1`, -71.5%.
To `Cc1cccc(N(CC(O)CN2CCOCC2)S(=O)(=O)c2ccccc2)c1` (stereo not shown) belongs -1.7%.
As to `COCCn1c(C)cc2c(c1=O)C(c1ccco1)C(C#N)=C(N)O2` (stereo not shown), the “hERG current change (%, negative = inhibition) at 10uM” value is listed as 12.7%.
To `COC(=O)C1CCN(C(=O)COC(=O)c2oc3ccc(OC)cc3c2C)CC1` belongs -17.3%; to `CC(C)Sc1nc2c(cnn2-c2ccc(Cl)cc2)c(=O)[nH]1`, 26.2%.
To `Cc1ccc(NC(=O)c2sc(Cl)nc2-c2ccccc2)cc1C` belongs 3.94%.
To `Cc1oc(-c2cccc(Cl)c2)nc1CN1CCCC(C(=O)NCc2ccco2)C1` (stereo not shown) belongs -73%; to `CN(C)c1cc(NC(=O)CNC(C)(C)C)c2ccccc2n1.O=C(O)C(=O)O`, -24.4%; to `COc1cc2cc(C(=O)N3CCN(Cc4ccc5c(c4)OCO5)CC3)c(=O)oc2cc1OC`, -0.572%.
In the case of `Cc1cnc(C(=O)NCCc2ccc(Cl)cc2)cn1`, the “hERG current change (%, negative = inhibition) at 10uM” value is reported as -15.8%.
With `CC(C)C1CC(CCNCc2ccc(N(C)C)cc2)(c2ccccc2)CCO1` (stereo not shown), the “hERG current change (%, negative = inhibition) at 10uM” value was -24.6%.
To `CCCOC1CCCN(C(=O)c2ccc3oc(C(C)C)nc3c2)C1` (stereo not shown) belongs 3.64%; to `CN(CCc1ccccn1)C(=O)CCC1CCCN(C(=O)c2ccccn2)C1` (stereo not shown), 21.8%.
To `NC(=O)C1CCN(c2oc(-c3ccccc3)nc2S(=O)(=O)c2ccc(Br)cc2)CC1` belongs -55.9%.
To `Cc1ccc(C(=O)N/C(=C\c2ccccc2)C(=O)NCc2ccncc2)cc1` belongs -71.2%.
In the case of `CCc1ccc(N2CC(C(=O)OCC(=O)c3c(N)n(CC(C)C)c(=O)n(C)c3=O)CC2=O)cc1` (stereo not shown), the “hERG current change (%, negative = inhibition) at 10uM” value is given as -7.72%.
To `CCOc1ccccc1N(CC)C(=O)Cn1ncc2c(=O)oc3ccccc3c21` belongs -26.1%.
Take `O=C(c1ccoc1)N1CCCC(N2CCN(c3cccc(Cl)c3)CC2)C1` (stereo not shown): the “hERG current change (%, negative = inhibition) at 10uM” value is -41.3%.
In the case of `Nn1c(SCc2ccc([N+](=O)[O-])cc2)nc2ccccc2c1=O`, the “hERG current change (%, negative = inhibition) at 10uM” value was 17.8%.
To `O=C(CNC(=S)N(CCCN1CCOCC1)Cc1cccs1)N1CCCC1` belongs 3.09%.
Regarding `CCS(=O)(=O)n1nc(-c2ccc(OC)cc2)nc1N`, the “hERG current change (%, negative = inhibition) at 10uM” value was determined as 11.6%.
To `CCC(C)(C)n1nnnc1C(c1ccc2ncccc2c1)N1CCCC(C)C1` (stereo not shown) belongs -13.6%; to `O=C(NCc1ccccn1)C1(C(F)(F)F)C/C(=C\CCO)CCCO1` (stereo not shown), 6.37%; to `N=C1/C(=C\c2coc3ccccc3c2=O)C(=O)N=C2SC(c3ccncc3)=NN12`, -59%.
To `Cc1cc(C)c(OCCCCN2CCNCC2)c(C)c1.O=C(O)C(=O)O` belongs 9.44%; to `O=C1NCN(c2ccccc2)C12CCN(c1nnnn1-c1ccccc1)CC2`, -11.7%; to `CNC(=O)COC(=O)c1ccc(NC(=O)CC#N)cc1`, 11.9%.
In the case of `CCCCOc1cccc(C(=O)N(Cc2ccccc2)C2CCS(=O)(=O)C2)c1` (stereo not shown), the “hERG current change (%, negative = inhibition) at 10uM” value was -14.2%.
To `COc1ccccc1CNC(=O)COC(=O)c1cc(C)oc1C` belongs 0.456%; to `COCCCn1c(SCC(=O)Nc2ccc(C)cc2)nc2ccccc2c1=O`, -2.1%.
In the case of `Cc1cc(Cl)c(OCCOCCN2CCCC(C)C2)c(Br)c1.O=C(O)C(=O)O` (stereo not shown), the “hERG current change (%, negative = inhibition) at 10uM” value is on record as -61.8%.
In the case of `O=C(NCCc1csc(-c2ccccc2)n1)c1ccccc1F`, the “hERG current change (%, negative = inhibition) at 10uM” value is -49.5%.
To `Cc1ccc2nc(C)cc(N/N=C/c3ccccc3O)c2c1` belongs 2.38%.
To `COc1ccc(CNC(=O)c2noc(C(C)C)c2[N+](=O)[O-])cc1` belongs 3.4%; to `O=C(CSc1nnc(Cn2nnc(-c3ccccc3)n2)n1-c1ccccc1)Nc1ccc(F)cc1`, 3.55%.
To `CC(=O)c1cccc(OCc2cc(C(=O)NCCC3=CCCCC3)no2)c1` belongs 7.85%; to `CC(C)(C)NC(=O)NC(=O)CN1CCN(c2ncc(C(F)(F)F)cc2Cl)CC1`, -13.3%.
In the case of `CCOC(=O)c1ccc(N2C(=O)Cc3ccccc3C2=O)cc1`, the “hERG current change (%, negative = inhibition) at 10uM” value is recorded as 20.9%.
To `O=[N+]([O-])c1ccc(CN2CCSCC2)cc1` belongs 15.5%.
To `Br.CCCN(CCC)[C@@H]1CCc2cccc(O)c2C1` belongs -34.4%; to `Cc1ccc(NC(=O)C2CCCN(c3ncccn3)C2)cc1F` (stereo not shown), -0.00042%; to `CCC(C)NC(=O)c1cn(CC)c2ccc(S(=O)(=O)N(C)C)cc2c1=O` (stereo not shown), 1.45%.
To `CCn1c(SCc2ccc(OC)cc2)nnc1-c1ccncc1` belongs -18.9%.
`O=C(COc1ccc(S(=O)(=O)N2CCOCC2)cc1)NCCc1ccccc1`: the “hERG current change (%, negative = inhibition) at 10uM” value is -13.4%.
To `NS(=O)(=O)c1ccc(CCNC(=O)Nc2ccc(Cl)cc2)cc1` belongs -9.65%.
To `Cl.O=C(CCN1CCCC1)Nc1ccc(Br)cc1` belongs -15.7%.
To `Cc1nonc1OCCNCCNc1ccc([N+](=O)[O-])cc1Cl` belongs -49.7%; to `CCOC(=O)C1(CCOC)CCN(C(C)CCc2ccc(OC)cc2)CC1` (stereo not shown), -71.1%.
As for `NC(=O)N/N=C/c1cn(-c2ccccc2)nc1-c1cccs1`, the “hERG current change (%, negative = inhibition) at 10uM” value is recorded as -38.8%.
To `Cc1cccc(-n2nc([N+](=O)[O-])c(N3CCN(C(=O)c4ccco4)CC3)[n+]2[O-])c1` belongs -68.7%; to `O=C(CN1CCN(S(=O)(=O)c2ccccc2)CC1)Nc1ccc2c(c1)OCO2`, -44.1%; to `CC(C)n1c(NCc2nc3ccccc3n2C)nc2ccccc21`, -46.4%.
For `COc1ccccc1OCCNC(=O)c1cc([N+](=O)[O-])cc([N+](=O)[O-])c1`, the “hERG current change (%, negative = inhibition) at 10uM” value was 12.2%.
To `Cc1nc(N)nc(N/N=C/c2c(F)cccc2Cl)n1` belongs 3.11%.
To `COc1ccc(S(=O)(=O)NCc2ccco2)cc1C(=O)N1CCOCC1` belongs 21%; to `C/C(=N\Nc1ccc2nncn2n1)c1ccc(Br)s1`, 6.83%.
To `CCCCCCn1c(CN2CCN(C(=O)OCC)CC2)nc2c1c(=O)n(C)c(=O)n2C` belongs -53.5%; to `NC(=O)C1(N2CCCCC2)CCN(C(=O)CSc2nc3ccccc3o2)CC1`, -4.85%; to `COCCCn1c(=N)c(C(=O)NCC2CCCO2)cc2c(=O)n3cccc(C)c3nc21` (stereo not shown), -73.1%.
For the molecule `Cc1ccccc1C(=NCCCN(C)C)c1ccccc1C.Cl`, the “hERG current change (%, negative = inhibition) at 10uM” value was -21.7%.
Turning to `CN1CCN(S(=O)(=O)c2cccc([N+](=O)[O-])c2)CC1`, the “hERG current change (%, negative = inhibition) at 10uM” value is 18.7%.
To `CN(CC1CCCN(CCc2ccccc2F)C1)C(=O)c1ccoc1` (stereo not shown) belongs -66.7%; to `Cc1ccc2c(CC(=O)Nc3cccc(S(=O)(=O)N4CCOCC4)c3)coc2c1`, -51.4%.
For `O=C(CO/N=C/c1ccccc1OC(F)F)NCc1cccs1`, the “hERG current change (%, negative = inhibition) at 10uM” value is recorded as -12.9%.
`Cc1ccccc1-c1ncc(CN2CCN(C3CCCCC3)C(CCO)C2)cn1` (stereo not shown): the “hERG current change (%, negative = inhibition) at 10uM” value was -17.4%.
To `COc1ccc(CNC(=O)c2ccc(CS(=O)Cc3cccc(Cl)c3)o2)cc1` (stereo not shown) belongs -37.5%.
To `Cc1ccccc1NC(=O)/C(C#N)=C\c1cccnc1` belongs -16.3%.
To `c1ccc(CCCN2CCOCC2)cc1` belongs 22.1%; to `CCOC(=O)c1[nH]c2ccc(Br)cc2c1NC(=O)CCN1CCC(C)CC1`, -69.1%.
In the case of `COC(=O)CN1CCN(C(c2ccccc2)c2ccccc2)CC1`, the “hERG current change (%, negative = inhibition) at 10uM” value was 5%.
To `N=c1c(C(=O)NC2CCCCC2)cc2c(=O)n3ccccc3nc2n1CC1CCCO1` (stereo not shown) belongs -74.9%; to `CCCCN(C)CCN1C(=O)C2C(C(=O)Nc3ccc(Cl)cc3)C3C=CC2(O3)C1C(=O)NC1CCCCC1` (stereo not shown), -70.2%; to `c1cncc(CNc2ncnc3ccc(-c4ccoc4)cc23)c1`, -71.4%.
To `COCCNC(=S)N1CCc2cc(OC)c(OC)cc2C1COc1ccc(C(C)C)cc1` (stereo not shown) belongs 16.7%.
To `O=C(c1ccc(Cl)c(S(=O)(=O)N2CCCC2)c1)N1CCCC(C(F)(F)F)C1` (stereo not shown) belongs -18.1%; to `CC(=O)OCc1cc2cccc(C)c2[nH]c1=O`, -9.76%.
For `CC1CC(=O)C2=C(C1)Nc1ccccc1N=C2` (stereo not shown), the “hERG current change (%, negative = inhibition) at 10uM” value is -4.46%.
To `O=C(O)c1cc2n(n1)CCN(Cc1ccccc1Cl)C2=O` belongs 8.71%; to `COc1ccc(NC(=O)CN(C)Cc2cccs2)cc1Cl`, -15.7%; to `CSC(=Nc1ccc(Cl)cc1)N[n+]1ccccc1.[I-]`, -58.8%.
To `Cc1ccc(S(=O)(=O)N(CC(=O)Nc2cccnc2)c2cccc([N+](=O)[O-])c2)cc1` belongs -56.6%; to `O=C1CCCN1CC(=O)N1CCCC(N2CCN(c3cccc(Cl)c3)CC2)C1` (stereo not shown), 8.15%.
To `COc1ccc(-c2cc3ccccc3n2CC(O)CN2CCN(CCO)CC2)cc1` (stereo not shown) belongs -29.9%.
